Screens as filed in PubChem.
PTAP TSG101 blk = blocks PTAP/TSG101 interaction to inhibit HIV-1 budding | 340,000 tested, under 10 active | Potency, µM (series often up to 115 µM), without a hit: at the highest dose activity change, negative = inhibition, actives largely listed as inhibitors | Fluorescence polarization, FITC-PTAP peptide / Tsg101 binding | Q99816 | AID 493005; active = well fitted inhibition curve with a large enough effect in the main read-out, with a control signal flat, not every such curve was filed as active; inconclusive = small, poorly fitted or top-dose-only effect, or effect the other way, or a change in a side signal; inactive = no such curve, though single readings can be large or run the other way; note: % of control where 0% means no effect
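Fluorescence anisotropy tracks displacement of a FITC-tagged PTAP peptide (50 nM) from the Tsg101 binding domain (10 uM), following a 20 min room-temperature incubation at pH 7.5.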
Eya2 inh = inhibitors of human Eya2 phosphatase activity; Potency, µM (highest dose often 76.9 µM), without a hit: at the highest dose activity, negative = inhibition, actives largely listed as inhibitors; recombinant Eya2, OMFP fluorescence dephosphorylation (OMFP is methylfluorescein phosphate); 0.006% of 330,000 active; O00167; note: % is set by controls: 0 for no effect and ±100 for the full control effect
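Eya2 (0.2 uM) preincubated 10 min at ambient with compound, then OMFP substrate added at 50 uM; 10 min reaction in 50 mM HEPES pH 7.5, 50 mM NaCl, 5 uM MgCl2, 0.05% BSA, 1 mM DTT. Fluorescence read at Ex 485/Em 525 nm.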
ALOX12 inh = ALOX12 (human) lipoxygenase inhibition | P18054 | purified 12hLO, xylenol orange hydroperoxide absorbance | Potency, µM (titrated, usually from 108 µM), without a hit: top-dose activity change, negative = inhibition, hits mostly inhibitors | 1.1% of 580,000 active | AID 1671190; note: % is set by controls: 0 for no effect and ±100 for the full control effect
Target sequence (P18054 whole entry, looked up): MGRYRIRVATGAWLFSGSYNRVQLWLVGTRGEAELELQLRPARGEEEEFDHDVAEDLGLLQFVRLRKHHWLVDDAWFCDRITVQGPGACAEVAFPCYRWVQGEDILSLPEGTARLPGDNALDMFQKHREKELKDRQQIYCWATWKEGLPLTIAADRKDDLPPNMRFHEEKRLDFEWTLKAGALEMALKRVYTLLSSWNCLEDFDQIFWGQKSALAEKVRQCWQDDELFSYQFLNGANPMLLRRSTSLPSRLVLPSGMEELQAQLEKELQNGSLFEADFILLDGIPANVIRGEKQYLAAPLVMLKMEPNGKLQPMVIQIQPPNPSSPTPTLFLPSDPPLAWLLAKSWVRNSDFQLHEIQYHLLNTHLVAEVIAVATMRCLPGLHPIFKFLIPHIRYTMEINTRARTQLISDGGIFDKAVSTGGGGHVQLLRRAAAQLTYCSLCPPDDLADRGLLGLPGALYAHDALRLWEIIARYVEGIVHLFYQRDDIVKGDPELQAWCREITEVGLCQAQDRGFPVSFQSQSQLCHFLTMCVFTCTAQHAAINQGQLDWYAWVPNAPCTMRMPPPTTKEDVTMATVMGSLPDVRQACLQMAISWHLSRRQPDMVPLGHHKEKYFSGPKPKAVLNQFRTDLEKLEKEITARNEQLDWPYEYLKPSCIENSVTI
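Hydroperoxide product was detected by ferrous iron/xylenol orange as the 573 to 405 nm absorbance ratio. Arachidonic acid at 40 uM (final) was turned over for 30 min at room temperature by 150 nM human 12hLO, pH 7.0 Hepes buffer, after 15 min compound preincubation.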
USP2a block = blocks human ubiquitin-specific protease USP2a; O75604; USP2 core, Ub-CHOP2 coupled fluorogenic reporter, 485/531; Potency, µM (titrated, usually from 38.3 µM), without a hit: top-dose activity change, negative = inhibition, hits mostly inhibitors; 0.01% of 330,000 active; AID 463254;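 note: plate controls were DMSO wells for no effect and full inhibition by NEM control for full effect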
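Deubiquitinase activity read as fluorescence (485/531 nm) after Ub-CHOP2 cleavage activates the enterokinase reporter on its substrate; USP2 core 10nM, Ub-CHOP2 and substrate 25nM each, 30min compound preincubation then 60min RT; data normalized to NEM, curves fitted.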
* hit, by the source's call; ? = inconclusive; . = not tested or not shown; [ ] = remark or other dose. Compounds with a hit are over-represented: about 1.1% of the library has one in this group of screens. Unless noted, calls come from the whole dose curve; as a rule, active = well fitted curve in the direction sought with a large enough effect; inconclusive = small, poorly fitted or top-dose-only effect, or another doubt; inactive = no such curve, though single readings can be large; an effect the other way counts as inactive or inconclusive. Potency is the fitted concentration of half-maximal effect.

SMILES | PTAP TSG101 blk | Eya2 inh | ALOX12 inh | USP2a block
c1ccc(CCN2CCNc3cc(N4CCN(c5ccccn5)CC4)ncc3C2)cc1 | . | . | 37.9%[176 µM] | .
O=C1C=CC(=O)C(CNc2ccc(C(=O)OCc3ccccc3)cc2)=C1 | -2.3% | . | 15.8µM* | .
Cc1cc(N2CCC(NCc3nc[nH]c3C)CC2)nc(-c2ccccc2O)n1 | . | . | 77.0% | .
O=C(CCN1CCN(C(=O)c2ccco2)CC1)Nc1ccc(F)cc1 | -3.1% | 9.9% | -2.2% | 1.5%
S=C(NCc1ccccc1)N/N=C/c1c2ccccc2c(Cl)c2ccccc12 | . | . | 17.8µM* | .
CC1=C[C@@H](CN(C)CCO)[C@H](C(C)C)C[C@H]1Cc1nnc(-c2ccc(C)cc2)o1 | . | . | -0.4%[176 µM] | .
COc1ccccc1N(C)c1cc2c(c3c1ccn3C)C1CCC2C1 (stereo unspecified) | . | . | 39.8µM* | .
CCCc1noc(-c2ccn3c(CNC(=O)c4ccc(F)c(Cl)c4)nnc3c2)n1 | . | . | 50.1µM* | .
CCOc1ccccc1C(=O)NC1CCN(c2cc(-c3ccc(OC)cc3)[nH]n2)C1 (stereo unspecified) | . | . | 67.1% | .
S=C(N/N=C1/CCCCc2ccccc21)NC1CCCCC1 | . | . | 44.7µM* | .
CC(C)C[C@@H](CN1CCCC1CN1C(=S)NC[C@@H]1Cc1ccc(O)cc1)N1C[C@H](Cc2ccccc2)N(CC2CCCCCC2)C1=S (stereo partly specified) | -11.1% | . | ? | .
CCOC(=O)c1c(NC(=S)Nc2ccccc2)sc(C)c1C | -8.7% | 4.1% | -26.1% | -2.1%
CC1CCC(NC(=O)c2cc(C3CC3)nc3ccccc23)CC1 (stereo unspecified) | . | . | 59.4% | .
COc1cccc(C2NC(=S)N(Cc3ccc(F)cc3)C(C)=C2C(C)=O)c1 (stereo unspecified) | . | . | 44.7µM* | .
CCCCCCCCN1C(=O)[C@H](CC(=O)NCc2ccc(C)o2)C[C@@]2(C(=O)OC)CCCCC=C12 | . | . | 35.5µM* | .
C/C(=N/Nc1ccc([N+](=O)[O-])cc1)c1ccncc1 | . | . | 35.5µM* | .
CCOC(=O)C1=C(COC(=O)c2ccccc2OC(F)F)NC(=O)NC1C (stereo unspecified) | -2.6% | 4.5% | -19.7% | 1.6%
Cc1cc(C)nc(/N=c2/ssnc2Cl)c1 | 0.3% | 11.4% | 8.91µM* | -1.4%
O=c1c2c(-c3cccs3)csc2nc(CN2CCOCC2)n1CCOc1ccc(F)cc1 | . | . | 4.2% | .
O=C(/C=C/c1ccc(O)c(O)c1)c1ccc(O)cc1O | . | . | 8.91µM* | .
CC(C)(C)N=Cc1cc(Br)ccc1O | . | . | 56.2µM* | .
CCOC(=O)c1cc(-c2ccccc2)sc1NC(=O)C(C)C | -0.5% | -0.7% | -16.6% | 3.4%
CCOc1ccc2nc(NC(=S)N(C)C)sc2c1 | -5.5% | -7.6% | 44.7µM* | -5.0%
CCCCCCCCCc1conc1C(=O)/C=C/c1oc2c(c1C)CCC(C)C2 (stereo unspecified) | . | . | 39.8µM* | .
COc1ccc(NC(=O)CCS(=O)(=O)c2cc3c4c(c2)CCN4C(=O)CC3)c(OC)c1 | . | . | -19.5% | .
SMILES | PTAP TSG101 blk | Eya2 inh | ALOX12 inh | USP2a block
Cc1ccccc1CS(=O)Cc1ccc(F)cc1Cl (stereo unspecified) | . | . | 5.4% | .
C/C(=N\Nc1ccccc1)c1cccc([N+](=O)[O-])c1 | . | . | 6.31µM* | .
CC(C)Oc1ccccc1CN1C[C@@H](CO)[C@H](c2ccncc2)C1 | . | . | 39.1% | .
CCC(=O)OC1(C)C(=O)C=C2C=C(CCCC(=O)OC)OC=C2C1=O (stereo unspecified) | -1.2% | . | ? | .
CN1C[C@@H](NC(=O)c2cnccn2)C[C@H]1c1nc(-c2ccc(OC(F)(F)F)cc2)no1 | . | . | 35.1%[176 µM] | .
COc1cc(C2(c3ccc(O)c(OC)c3)C(=O)Nc3c(C)cc(Br)cc32)ccc1O | -2.7% | . | 25.1µM* | .
Cc1ccc(-c2c(C)nn3c(N4CCN(CCO)CC4)cc(C)nc23)cc1 | . | . | -3.0% | .
S=C(NCCCNC(=S)Nc1ccccc1)Nc1ccccc1 | -0.7% | -3.7% | ? | 1.4%
CC1(C)CCC(N)c2ccccc21 (stereo unspecified) | . | . | -5.6% | .
O=C(c1ccco1)N1CCN(CCCCOc2ccc(F)cc2)CC1 | -5.2% | 2.4% | 31.6µM* | 3.1%
CCCCCCCCS(=O)CCC(=O)O (stereo unspecified) | 1.7% | 10.8% | 25.1µM* | 1.8%
N#Cc1nc(COc2cccc(Cl)c2)oc1NCc1ccc2c(c1)OCO2 | . | . | 12.6µM* | .
O=C(c1coc(=O)c(Br)c1)N1CCCc2ccccc21 | -3.5% | -0.2% | 7.08µM* | 1.9%
Cn1ccc2c(N3CCCC3)cc3c(c21)C1CCC3O1 (stereo unspecified) | . | . | -75.2% | .
Cc1cc(C)c(C(=O)NC2CCC(C)CC2)c(C)c1 (stereo unspecified) | . | . | 5.4% | .
Cc1ncsc1CCC(=O)N1CCC2(CCNCC2)CC1 | . | . | 15.8µM* | .
Cc1ccc(SC2=C(N(C)C)C(=O)c3ccccc3C2=O)cc1 | -4.5% | . | 10µM* | .
COc1cc(C(=O)NC(=S)Nc2ccc(Cc3ccncc3)cc2)cc(OC)c1OC | -5.8% | 3.7% | 0.0% | 1.4%
S=C(NCCC(c1ccccc1)c1ccccc1)Nc1cccc(Cl)c1 | -3.5% | -23.5% | 22.4µM* | -5.5%
Cc1ccc(C)c(-n2sc3ccc(F)cc3c2=O)c1 | -1.3% | -3.3% | 1.58µM* | 1.6%
O=C(O)c1ccccc1Nc1cc(Cl)ccc1C(=O)O | . | . | -22.3%[12.5 µM] | .
O=[N+]([O-])c1ccc(N2CCN(Cc3ccccc3)CC2)nc1 | -1.8% | -2.9% | -12.9% | -1.8%
C/C(CCc1ccccc1)=N\NC(=S)NCCc1ccccc1 | -7.1% | 6.3% | 39.8µM* | 4.5%
COc1ccccc1/C=C/C=C(/C#N)C(=O)Nc1ccccc1C(=O)O | . | . | 7.08µM* | .
CCn1c(=O)[nH]c(=O)c2cc(C(=O)Nc3ccc(C)c4ncccc34)cnc21 | . | . | -3.7% | .
SMILES | PTAP TSG101 blk | Eya2 inh | ALOX12 inh | USP2a block
C[N+](C)(C)c1ccc(/C=N/N=C/c2ccccc2)cc1 | . | . | 11.2µM* | .
Cc1cc(C)c2nc(N3C(=O)C(O)=C(C(=O)c4ccco4)C3c3ccc(O)cc3)sc2c1 (stereo unspecified) | -5.5% | -11.6% | 25.1µM* | 0.6%
Cc1cccc(CC(=O)N2CCC[C@H](n3c(=O)n(Cc4ccccc4)c4cccnc43)C2)c1 | . | . | 8.3% | .
O=C(NC1CCN(c2cc(-c3ccccc3)[nH]n2)CC1)c1ccc2ccccc2n1 | . | . | 1.1% | .
Cc1ccc(C2C(C(=O)c3ccco3)=C(O)C(=O)N2c2nnc(C)s2)cc1 (stereo unspecified) | -8.9% | 15.4% | ? | 5.8%
Cc1cc(C)c(C#N)c(Sc2ccccc2N)n1 | 0.6% | -8.8% | -24.8% | -0.1%
